# Test results reported in PubChem BioAssay AID652042 (Broad Institute, 2013).
# Hit rate of the full screen: of about 1,100 compounds, about 350 (32%) were called active. The rule behind the calls is not given here. Not all results are given here. Entries with a potency or affinity are not part of this list.
# Assay: CEM21 lymphoblast cell cytotoxicity, dose response, cytotoxicity control for viral fusion inhibitor project, CellTiter-Glo luminescence, cherry-picked (AID 652042)
# Details: CEM21 cells viability, CellTiter-Glo ATP luminescence, 24 h; series mostly up to 35 µM
row,Structure (SMILES),"activity change, negative = cytotoxicity"
1,O=C(Nc1cc(Cl)cc(Cl)c1)C(c1ccccc1)N1CCCCC1 (configuration not stated),inactive
2,CCN1C(=O)[C@H]2[C@H]3CN=C(SCc4ccc(Cl)cc4)N3[C@@](CC)(C(=O)OC)[C@H]2C1=O,inactive
3,Cc1onc(-c2ccccc2)c1C(=O)OCCOc1cccc(Cl)c1,inactive
4,CCn1c(C)cc(C(=O)CN2C(=O)c3ccccc3S2(=O)=O)c1C,inactive
5,O=C(Nc1cc2c3c(c1)CC(=O)N3CCC2)c1ccc(Cl)cc1,inactive
6,CN(c1ccccc1)S(=O)(=O)c1ccc(Cl)c(C(=O)Nc2nc3ccccc3[nH]2)c1,inactive
7,O=C(NCCCc1nc2ccccc2[nH]1)c1ccco1,inactive
8,CCNC(=O)C[C@H]1CC[C@@H]2[C@@H](COc3ccc(NC(=O)Nc4cccc(OC)c4)cc3C(=O)N2C)O1,inactive
9,Cc1[nH]c2ccccc2c1/C=N\NC(=O)c1ccccc1Cl,inactive
10,CCOc1cccc(N(C(=O)Cc2cccs2)C(C(=O)NC2CCCCC2)c2cccn2C)c1 (configuration not stated),inactive
11,COc1cccc(-c2noc(C3CCCN(S(=O)(=O)c4cccc(Cl)c4C)C3)n2)c1 (configuration not stated),inactive
12,Cc1ccc2c(c1)C(=C(C#N)C#N)CCN2,inactive
13,COc1ccc(C(=O)CN2C(=O)c3ccccc3S2(=O)=O)cc1,inactive
14,COc1cc(/C=N/NS(=O)(=O)c2ccc(C)cc2)ccc1OCc1cccc(C(=O)O)c1,inactive
15,COC(=O)C1(C(=O)OC)C[C@H](c2ccc(OC)cc2)N(Cc2ccccc2OC)[C@@H]1c1ccccc1,inactive
16,CCOc1ccccc1CNc1ncnc2ccc(-c3c(C)noc3C)cc12,inactive
17,CCCCn1c(CN(C)Cc2ccccc2)nc2c1c(=O)n(C)c(=O)n2C,inactive
18,CCCNC(=O)C[C@H]1C[C@H]2c3cc(NC(=O)CN(C)C)ccc3O[C@H]2[C@@H](CO)O1,inactive
19,CC[C@@]1(C(=O)OC)N[C@H](CN(C)C(=O)Nc2ccc(C(F)(F)F)cc2)[C@@H]2C(=O)N(Cc3ccccc3)C(=O)[C@@H]21,inactive

row,Structure (SMILES),"activity change, negative = cytotoxicity"
1,COC(=O)[C@]12CCCCC=C1N(Cc1ccco1)C(=O)[C@H](CC(=O)NCCc1ccccc1OC)C2,inactive
2,Cn1c(=O)oc2cc(S(=O)(=O)NCc3ccncc3)ccc21,inactive
3,OCCN1CCN(C(=S)c2ccc(-c3ccccc3)cc2)CC1,inactive
4,CC1CCCN(C(=O)c2ccc(S(=O)(=O)N3CCC(c4nc5ccccc5s4)CC3)cc2)C1 (configuration not stated),inactive
5,Cn1cc(S(=O)(=O)N2CCOCC2)cc1C(=O)Nc1cccc(Cl)c1,inactive
6,Cn1c(C(=O)N2CCN(c3nc4ccccc4s3)CC2)cc2sccc21,inactive
7,CN(CC(=O)NCCc1ccc(S(N)(=O)=O)cc1)CC(=O)Nc1ccc(Cl)c(C(F)(F)F)c1,inactive
8,CCN(C[C@H]1N[C@@](C)(C(=O)OC)[C@H]2C(=O)N(Cc3ccccc3)C(=O)[C@@H]12)C(=O)Nc1ccccc1,inactive
9,Nc1ncn([C@H]2C[C@H](O)[C@@H](CO)O2)c(=O)n1,inactive
10,CCc1cc2c(NCc3ccco3)ncnc2s1,inactive
11,Nc1nc2c(ncn2[C@@H]2O[C@H](C(=O)NCC(c3ccccc3)c3ccccc3)[C@@H](O)[C@H]2O)c(=O)[nH]1,inactive
12,COc1ccccc1-c1c(-c2ccc(O)cc2O)n[nH]c1C(F)(F)F,inactive
13,C=C1CCN([C@H](C(=O)OCc2ccc(C)cc2)C(C)C)S(=O)(=O)c2ccccc21,inactive
14,COC(=O)[C@]1(C)N[C@H](CN(C)S(=O)(=O)c2ccc(-c3ccccc3)cc2)[C@@H]2C(=O)N(Cc3ccccc3)C(=O)[C@@H]21,inactive
15,O=C(NCc1ccco1)c1ccc(Cn2c(=O)c3ccccc3n(Cc3ccc(Cl)cc3)c2=O)cc1,inactive
16,COc1ccc(CCN(Cc2cccs2)S(=O)(=O)c2ccc(-n3cnnn3)cc2)cc1OC,inactive
17,Nc1c(S(=O)(=O)c2cccs2)c2nc3ccccc3nc2n1CCc1ccccc1,inactive
18,CCOC(=O)[C@@H]1[C@H]2COc3ccc(Br)cc3[C@@H]2N2C(=O)N(c3cccc(F)c3)C(=O)[C@@]12C,inactive
19,Cn1c(=O)c2c(nc(Oc3ccc4ccccc4c3)n2C)n(C)c1=O,inactive

row,Structure (SMILES),"activity change, negative = cytotoxicity"
1,COc1ccc(/C=C/c2nc(S(=O)(=O)c3ccccc3)c(NCCCN(C)C)o2)cc1OC,inactive
2,COc1cc(/C=N/O)ccc1OCc1ccc(C(=O)O)cc1,inactive
3,O=C(Nc1cc(Cl)cc(Cl)c1)C1CCC(=O)N1Cc1ccccc1Cl (configuration not stated),inactive
4,CCCNC(=O)N1[C@H](C#N)[C@H](c2ccc(-c3cccc(OC)c3)cc2)[C@@H]1CO,inactive
5,CN(C)C(=O)CCC(=O)N1CCCC(C(=O)c2ccc3c4c(cccc24)CC3)C1 (configuration not stated),inactive
6,O=C(C[C@H]1C[C@H]2c3cc(NC(=O)NC4CCCC4)ccc3O[C@H]2[C@@H](CO)O1)NC1CCCCC1,inactive
7,COC(=O)[C@@]12CCCN1[C@H](c1ccc(-c3ccc(F)cc3)c(OC)c1)[C@H]1C(=O)N(C)C(=O)[C@H]12,inactive
8,O=C(c1ccccc1)N1CCN(c2ncnc3sc4c(c23)CCC4)CC1,inactive
9,CCN(Cc1nc2cc(Cl)ccc2c(=O)[nH]1)C(=O)c1cc(C2CC2)nn1-c1ccccc1,inactive
10,Cc1cc(C)c(CN2CCN(C(=O)Cn3cnc4c(NCc5ccccc5)ncnc43)CC2)c(C)c1,inactive
11,O=C(Cn1ncc2c(=O)oc3ccccc3c21)N1CCC(N2CCCCC2)CC1,inactive
12,CCOC(=O)C1CCN(C(=O)c2ccc3c(c2)C(=O)N(c2ccccc2C)C3=O)CC1,inactive
13,COc1ccccc1CN1C(=O)CN(C2CCCCCC2)C(=O)C1c1ccc(F)cc1 (configuration not stated),inactive
14,COc1ccccc1[C@@H]1C(c2ccc(F)cc2)=NN(c2ccccc2)[C@H]1C(=O)N1CCOC1=O,inactive
15,CCN(C1CCCCC1)S(=O)(=O)c1ccc(S(=O)(=O)NCc2ccncc2)cc1,inactive
16,CC[C@@]12C(=O)N(c3ccccc3)C(=O)N1[C@H](c1ccc(OC)cc1)[C@@H]1C(=O)N(C(C)(C)C)C(=O)[C@@H]12,inactive
17,Cc1nc2sccn2c1-c1csc(NCc2ccccc2)n1,inactive
18,O=C(CN(Cc1ccccc1)S(=O)(=O)c1ccc(F)cc1)NCCC1=CCCCC1,inactive
19,O=C(CN(Cc1ccccc1F)S(=O)(=O)c1ccc(Cl)cc1)NCCC1=CCCCC1,inactive
